Experimental data: PubChem BioAssay AID1220 (Sanford-Burnham Center for Chemical Genomics, 2008)
The whole screen tested about 190,000 compounds, of which about 1,300 (0.68%) were called active. The sample as a whole holds a higher share of actives than the screen did. Unmarked numbers belong to inactive results. Rule as the data show it: active = inhibition above about 50%; inactive = the rest.

Target: Mannose-6-phosphate isomerase (Homo sapiens) (UniProt P34949)
Assay: MPI inhibition at elevated mannose 6-phosphate – biochemical, fluorescence intensity, high mannose 6-phosphate, primary screen (AID 1220)
Details: recombinant PMI enzyme, coupled fluorescence intensity; at 20 µM; hits give high values

Sequence of Mannose-6-phosphate isomerase (Homo sapiens) (P34949 whole entry, looked up): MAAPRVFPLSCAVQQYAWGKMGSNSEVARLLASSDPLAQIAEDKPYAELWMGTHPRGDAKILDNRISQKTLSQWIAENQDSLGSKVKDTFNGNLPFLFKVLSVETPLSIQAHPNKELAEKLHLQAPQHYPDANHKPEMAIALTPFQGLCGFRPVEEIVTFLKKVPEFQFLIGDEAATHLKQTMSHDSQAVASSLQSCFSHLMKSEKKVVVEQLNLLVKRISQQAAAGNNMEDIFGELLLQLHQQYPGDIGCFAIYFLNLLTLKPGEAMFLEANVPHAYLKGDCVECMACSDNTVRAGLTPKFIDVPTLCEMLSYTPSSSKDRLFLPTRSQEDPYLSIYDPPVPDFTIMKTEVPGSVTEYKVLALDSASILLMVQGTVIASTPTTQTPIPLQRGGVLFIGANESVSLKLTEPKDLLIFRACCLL

| Structure (SMILES) | inhibition |
| --- | --- |
| Cc1ccc(C)n1-c1ccccc1N | 57.3% (active) |
| O=[N+]([O-])c1cccnc1N1CCOCC1 | 7.1% |
| CCn1c(CNc2ccc(F)cc2)nnc1SCC(=O)Nc1ccccc1OC | 4% |
| O=C(Cc1csc(N2CCOCC2)n1)N/N=C/c1cccc(O)c1 | 6.6% |
| CCOC(=O)c1c(-c2ccc(C)s2)csc1NC(=O)c1cccs1 | -3.8% |
| COC(=O)c1cc(C(=O)OC)cc(-n2c(C)cc(C(=O)COC(=O)CNS(=O)(=O)c3ccc(C)cc3)c2C)c1 | 6.4% |
| Cn1ccc(C(=O)OCC(=O)Nc2cccc3ccccc23)n1 | 0.8% |
| Cc1ccccc1-n1c(=O)cc(N2CCCCCC2)[nH]c1=O | 62.9% (active) |
| CN(C)/N=C/c1c(O)ccc2ccccc12 | 26.9% |
| CCOC(=O)Nc1ccc2c(c1)N(C(=O)OC)c1ccccc1CC2 | -3.2% |
| Cc1cccc(NC(=O)C2(c3ccccc3)CCOCC2)c1 | -5.7% |
| CCCc1nc2c(sc3nc4c(cc32)COC(C)(C)C4)c(=O)n1CCN(C)C | 50.8% (active) |
| Cc1ccc(NC(N)=S)cc1 | -4.6% |
| CC1=CC(C)(C)Nc2ccc(OC(=O)C(C)N3C(=O)c4ccccc4C3=O)cc21 (stereo not given) | 24.3% |
| Brc1ccc(/C=N/Nc2ccccn2)cc1 | -7.7% |
| Cc1ccc(-n2cc(CN3CCNC(=O)CC3)c(-c3cccc(C)c3)n2)cc1 | 12.5% |
| CNC(=S)N1N=C(c2ccccc2)CC1c1ccccc1Cl (stereo not given) | 1% |
| COC(=O)c1ccc(NC(=O)C2CCCN2S(=O)(=O)c2ccc(C)cc2)cc1 (stereo not given) | 2.7% |
| O=C(NC1CCCCC1)NC1CC2CCC(C1)N2C(=O)NCc1ccccc1 (stereo not given) | -7.9% |
| O=C1C=C(N(CCO)Cc2ccccc2)c2ccccc2C1=O | 64.6% (active) |
| CC1CCC(C(C)C)C(OCC[N+](C)(C)C)C1 (stereo not given) | 8.9% |
| Cc1cccc(OCc2nnc(SCC(=O)Nc3ccc(C)c(C)c3)o2)c1 | 17.5% |
| CN1CCN(Cc2c(O)ccc3c(-c4ccccc4)cc(=O)oc23)CC1 | 1.7% |
| Cc1ccc(S(=O)(=O)N2CCC(=O)N(CCOCc3cccc(F)c3)CC2)cc1 | 6.5% |
| Cc1ccc2cccc(OCCOCCOc3ccccc3Br)c2n1 | 35.7% |
| O=C(NCc1ccccc1)C1=C[C@@H](c2csc3ccccc23)C[C@@H](OCc2ccc(CO)cc2)O1 | 44.5% |
| Cc1cc(=O)c2ccccc2s1 | 0.5% |
| Cc1ccccc1NC(=S)N1CCN(C(=O)c2ccco2)CC1 | 5.1% |
| COc1ccc(CCC(=O)N2CC(C)OC(C)C2)cc1 (stereo not given) | 5.2% |
| Nn1cnnc1SCC(=O)Nc1ccc2c(c1)OCCO2 | 9.6% |
